Screening data as filed in PubChem.
Only some compounds are listed: those with a hit (about 4.6% of all), similar ones and a draw of the others.
D1 ag: activates the human D1 dopamine receptor; activation, % at 2 µM; 1% of 360,000 active; HEK293 T-REx D1 cells, calcium flux, agonist mode; P21728; note: 0% is about no effect
Target sequence (P21728 whole entry, looked up): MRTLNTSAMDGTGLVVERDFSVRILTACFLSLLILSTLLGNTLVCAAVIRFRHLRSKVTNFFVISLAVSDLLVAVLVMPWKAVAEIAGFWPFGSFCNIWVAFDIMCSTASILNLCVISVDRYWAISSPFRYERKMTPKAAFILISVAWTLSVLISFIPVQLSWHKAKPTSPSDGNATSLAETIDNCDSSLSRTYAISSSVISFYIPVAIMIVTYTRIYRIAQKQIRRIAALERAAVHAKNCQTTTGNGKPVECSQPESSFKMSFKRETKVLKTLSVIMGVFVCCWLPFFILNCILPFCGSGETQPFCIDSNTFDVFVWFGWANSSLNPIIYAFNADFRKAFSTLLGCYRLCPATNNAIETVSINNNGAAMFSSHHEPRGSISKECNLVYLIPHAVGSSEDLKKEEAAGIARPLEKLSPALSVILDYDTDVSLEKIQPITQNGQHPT
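Tetracycline-induced HEK293 TREx D1 cells, force-coupled to calcium signalling, were dye-loaded with a no-wash calcium kit. Compound was pin-added after a 10 s baseline. Fluorescence was read kinetically at 1 cycle/s for 180 s, with calcium rises flagged as agonism.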
D1 potentiator: human D1 dopamine receptor positive modulation; potentiation, % at 10 µM; 0.036% of 360,000 active; HEK293 TREx D1 cells, calcium flux, dopamine EC20 potentiation; AID 504651; in the data active = potentiation above about 30%; note: 0% is about no effect
TRHR PAM: allosterically enhances the human TRH receptor; 0.66% of 360,000 active; TRHR cells, fluo-8 calcium fluorescence, EC20 TRH enhancement; AID 493056; P34981; enhancement, % at 2 µM; in the data active = enhancement above about 30%; note: 0% is about no effect
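Enhancer read-out: after compound pinning and an initial kinetic agonist-mode read, an EC20 of TRH (10 nM final) was injected and fluo-8 calcium signal (Ex 480/Em 530) followed at 1 s/cycle for 100 cycles in TRHR-expressing cells.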
TRHR ag: agonists of human TRH receptor | TRHR cells, calcium flux fluo-8, FDSS agonist mode | activation, % at 2 µM | 0.18% of 360,000 active; note: 0% is about no effect
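Read-out: compound-evoked intracellular calcium rise in TRHR cells, fluo-8 dye, kinetic FDSS fluorescence at 1 s/cycle following a 10-cycle baseline. Cells cultured overnight before dye loading (30 min–1.5 h, RT).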
D1 antagonist: blocks dopamine activation of the human D1 receptor. P21728. HEK293 TREx D1 cells, calcium flux, dopamine EC80; stronger effect = lower value. activity change, negative = inhibition, % at 10 µM. 3.2% of 360,000 active. AID 504652; in the data active = activity change below about -30%; note: % is set by controls: 0 for no effect and ±100 for the full control effect
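Using tetracycline-induced force-coupled D1 Hek293 cells and a calcium dye, signals were followed for 180 s after compound, then for 180 s after EC80 dopamine, to detect inhibitors.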
* = called active by the depositor; . = no result shown. Cut-off read from the data, not from the text of the source, unless noted: active = activation above about 30%; inactive = the rest.

SMILES	D1 ag	D1 potentiator	TRHR PAM	TRHR ag	D1 antagonist
NC1=NN=C(N2N=C(c3ccc(Br)cc3)CC2(O)C(F)(F)F)n2ncnc2C1 (centres undefined)	1.7	-8.3	-8.5	-0.1	-44.7*
O/C=c1\ccc2cccc3nc(C(F)(F)F)nc1c23	17.3	-8.6	-5.2	7.9	-3.6
O=[N+]([O-])c1ccc(NC(=S)N2CCc3ccccc3C2)cc1	13.4	-10.3	-1.4	0.1	-33.2*
O=C(CN1CCN(c2ccccc2F)CC1)c1c[nH]c2ccccc12	9.9	-8.3	-5.1	0.5	-5.8
CCC(C)(C)NC(=O)c1cc(C(=O)OC)cc([N+](=O)[O-])c1	-0.7	-2.0	6.3	0.5	-1.4
O=C1c2cccc3c(N4CCCCC4)ccc(c23)C(=O)N1c1ccccc1O	203.6*	4.0	6.0	95.7*	-3.6
COC(=O)c1cc(S(=O)(=O)NCc2cccc(OC)c2)cn1C	3.5	-3.7	9.6	0.0	-18.9
CSC1=NC(C(Cl)(Cl)Cl)N=C(c2ccc(C)cc2)N1 (centres undefined)	0.0	-5.1	1.1	0.5	-85.0*
Cc1ccc(N2CCn3c2nc2c3c(=O)n(CCc3ccccc3)c(=O)n2C)cc1C	-0.6	2.0	2.0	0.0	-18.2
O=C(Nc1ccccc1N1CCCC1)c1ccccc1F	4.9	-9.9	-2.2	-0.3	-10.9
O=[N+]([O-])/C(=C\Nc1ccccc1)S(=O)(=O)c1ccccc1	1.7	-5.5	-1.8	-0.2	-87.5*
CC(C)CN1CN(Cc2ccccc2)CNC1=S	0.2	0.2	4.6	-0.3	-31.1*
COc1ccc(OC)c(CCNC(=O)Cn2sc3nc(C)cc(C)c3c2=O)c1	3.1	-10.1	8.4	-0.5	-47.8*
CCOC(=O)c1ccc(NC(=O)c2c(N3CCCC3=O)c3cc(OC)ccc3n2C)cc1	0.9	-0.6	-1.2	0.5	-0.9
COc1ccc(CN2CCN(C(=O)CCC(=O)Nc3nnc(CC(C)C)s3)CC2)cc1F	35.7*	-3.2	9.1	-0.4	-19.9
CCCCN(Cc1ccccc1)S(=O)(=O)c1cc(Br)cc2c1N(C(C)=O)CC2	2.1	0.2	-1.4	0.6	-3.4
COc1ccccc1CNCC(O)(c1ccc(F)cc1)c1ccc(F)cc1	2.2	-10.3	-8.2	1.1	-51.9*
Cc1cc(NC(=O)c2c(-c3c(F)cccc3Cl)noc2C)no1	11.1	-1.4	-0.8	0.2	-3.1
Cc1cc(NC(=O)CSc2nc3ccccc3c(=O)n2CCCC(=O)NCc2ccccc2)n[nH]1	3.6	-4.6	-2.6	0.6	-34.7*
COc1cc(/C=C2\SC(=S)N(N3CCOCC3)C2=O)ccc1O	30.2*	-2.6	0.2	21.1	-17.9
Oc1ccc(C23CCCC2C2(CCCC2)c2ccc(O)cc2O3)c(O)c1 (centres undefined)	152.4*	.	5.2	0.2	-8.5
O=C(Nc1ccncc1)Nc1ccc(Br)cc1Cl	3.9	-6.6	-3.8	1.0	-33.8*
COc1cc(/C=C2\SC(=S)N(N3CCOCC3)C2=O)cc(OC)c1OC	7.6	16.7	-5.6	1.5	-13.1
Cc1ccc(C(=O)N/C(=C\c2cccs2)C(=O)NCCc2c[nH]c3ccccc23)cc1C	1.7	2.7	3.0	0.7	-38.6*
O=C1COc2ccc(S(=O)(=O)N3CCN(c4ccccc4)CC3)cc2N1	3.2	-6.2	1.5	0.2	2.6
SMILES	D1 ag	D1 potentiator	TRHR PAM	TRHR ag	D1 antagonist
Cc1ccc2sc(N(CCCN(C)C)C(=O)c3ccco3)nc2c1C	16.7	-0.9	7.9	0.9	16.9
Cc1ccc(Nc2nc(Cl)nc(NC(C)(C)C)n2)cc1	10.9	-1.1	-6.5	0.7	-37.4*
O=C(OCCOc1ccccc1)c1cccc(S(=O)(=O)N2CCOCC2)c1	0.7	-6.7	-0.1	2.6	3.5
CC(=O)c1ccc(OCc2cc(C(=O)N3CCC(Oc4ccccc4C)CC3)no2)cc1	26.0	-6.0	-6.0	0.6	-52.5*
CCN(CC)c1ccc2c(O)cc(=O)oc2c1	1.3	-2.3	-0.3	-0.1	-8.4
O=C1CN(C(=O)COC(=O)c2cccs2)c2ccccc2N1	3.1	9.4	12.2	0.0	-30.3*
CCc1ccccc1OCc1nc2ccc(S(=O)(=O)N3CCOCC3)cc2[nH]1	-0.3	0.1	32.6*	-0.6	.
